Measured values as given in PubChem BioAssay AID1159580 (chemical genetic matrix, 2015).
Where “and” joins values, the source holds several entries; their conditions need not be identical. Equal values may be shown once. About 2,000 (36%) of roughly 5,500 compounds were called active. About 18% were inconclusive and are not listed. Some of the results follow. Unmarked numbers belong to inactive results. Rule as the data show it: active = normalized growth mostly below about 0.91 (no sharp cut-off); inconclusive = no clear call, values can overlap the other calls; inactive = mostly above about 0.92.

Test: chemical genetic growth profiling, strain panel (AID 1159580);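 also: tested at 20 µM; growth read once vehicle control cultures reached saturation at 30 °C; 1 = growth at the plate median or of vehicle wells; lower values mean less growth of the strain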
Conditions: S. cerevisiae deletion strains, growth OD

CC1(C)CC[C@]2(C(=O)O)CC[C@]3(C)C(=CCC4[C@@]5(C)CC[C@H](O)[C@@](C)(CO)C5CC[C@]43C)C2C1 (stereo partly drawn)
normalized growth (locus YAL021C, strain ccr4, stronger effect = lower value): 1 | normalized growth (locus YAL026C, strain drs2, stronger effect = lower value): 1.02 | normalized growth (locus YAL030W, strain snc1, stronger effect = lower value): 1.02 | normalized growth (locus YBL061C, strain skt5, stronger effect = lower value): 1.01 | normalized growth (locus YBR009C, strain hhf1, stronger effect = lower value): 1.02 | normalized growth (locus YBR021W, strain FUR4, stronger effect = lower value): 1.11 | normalized growth (locus YBR023C, strain chs3, stronger effect = lower value): 1.02 | normalized growth (locus YBR171W, strain sec66, stronger effect = lower value): 1.04 | normalized growth (locus YBR229C, strain ROT2, stronger effect = lower value): 1.02 | normalized growth (locus YBR231C, strain swc5, stronger effect = lower value): 1.02 | normalized growth (locus YBR279W, strain paf1, stronger effect = lower value): 1.02 | normalized growth (locus YCL011C, strain gbp2, stronger effect = lower value): 1.03 | normalized growth (locus YCL016C, strain dcc1, stronger effect = lower value): 1.03 | normalized growth (locus YCL029C, strain bik1, stronger effect = lower value): 0.977 | normalized growth (locus YCL061C, strain MRC1, stronger effect = lower value): 1.02 | normalized growth (locus YCL069W, strain vba3, stronger effect = lower value): 1.03 | normalized growth (locus YCR088W, strain abp1, stronger effect = lower value): 1.02 | normalized growth (locus YDL005C, strain med2, stronger effect = lower value): 1.04 | normalized growth (locus YDL035C, strain GPR1, stronger effect = lower value): 1.04 | normalized growth (locus YDL040C, strain nat1, stronger effect = lower value): 1.05 | normalized growth (locus YDL074C, strain BRE1, stronger effect = lower value): 0.981 | normalized growth (locus YDL101C, strain DUN1, stronger effect = lower value): 1.02 | normalized growth (locus YDL134C, strain PPH21, stronger effect = lower value): 1.1 | normalized growth (locus YDL185W, strain tfp1, stronger effect = lower value): 0.946 | normalized growth (locus YDL192W, strain arf1, stronger effect = lower value): 0.99 | normalized growth (locus YDR001C, strain nth1, stronger effect = lower value): 1.02 | normalized growth (locus YDR069C, strain doa4, stronger effect = lower value): 1.03 | normalized growth (locus YDR101C, strain arx1, stronger effect = lower value): 1.01 | normalized growth (locus YDR137W, strain rgp1, stronger effect = lower value): 1.04 | normalized growth (locus YDR159W, strain sac3, stronger effect = lower value): 1.04 | normalized growth (locus YDR162C, strain NBP2, stronger effect = lower value): 1.07 | normalized growth (locus YDR195W, strain ref2): 1.08 | normalized growth (locus YDR297W, strain sur2, stronger effect = lower value): 1.03 | normalized growth (locus YDR318W, strain mcm21, stronger effect = lower value): 0.999 | normalized growth (locus YDR334W, strain swr1, stronger effect = lower value): 1.03 | normalized growth (locus YDR335W, strain msn5, stronger effect = lower value): 1.02 | normalized growth (locus YDR388W, stronger effect = lower value): 0.994 | normalized growth (locus YDR392W, strain spt3, stronger effect = lower value): 1.01 | normalized growth (locus YDR502C, strain sam2, stronger effect = lower value): 0.999 | normalized growth (locus YEL003W, strain gim4, stronger effect = lower value): 1.02 | normalized growth (locus YEL037C, strain rad23, stronger effect = lower value): 1.02 | normalized growth (locus YEL061C, strain CIN8 (second series), stronger effect = lower value): 1.02 | normalized growth (locus YEL061C, strain CIN8, stronger effect = lower value): 1 | normalized growth (locus YER015W, strain faa2, stronger effect = lower value): 1.02 | normalized growth (locus YER016W, strain bim1, stronger effect = lower value): 1.03 | normalized growth (locus YER110C, stronger effect = lower value): 0.987 | normalized growth (locus YER111C, strain swi4, stronger effect = lower value): 1.02 | normalized growth (locus YER155C, strain BEM2 (second series), stronger effect = lower value): 1.03 | normalized growth (locus YER155C, strain BEM2, stronger effect = lower value): 1.01 | normalized growth (locus YER167W, strain BCK2, stronger effect = lower value): 1.02 | normalized growth (locus YFR010W, strain ubp6, stronger effect = lower value): 1.02 | normalized growth (locus YGL078C, strain dbp3, stronger effect = lower value): 0.994 | normalized growth (locus YGL086W, strain mad1, stronger effect = lower value): 1.24 [resistant] (active) | normalized growth (locus YGL167C, strain pmr1, stronger effect = lower value): 1.03 | normalized growth (locus YGL173C, strain kem1, stronger effect = lower value): 1.03 | normalized growth (locus YGL227W, strain vid30, stronger effect = lower value): 1.03 | normalized growth (locus YGL240W, strain doc1, stronger effect = lower value): 1.01 | normalized growth (locus YGL248W, strain PDE1, stronger effect = lower value): 1.03 | normalized growth (locus YGL253W, strain hxk2, stronger effect = lower value): 1.02 | normalized growth (locus YGR078C, strain PAC10, stronger effect = lower value): 1.03 | normalized growth (locus YGR135W, strain pre9, stronger effect = lower value): 1.01 | normalized growth (locus YGR229C, strain SMI1, stronger effect = lower value): 1.02 | normalized growth (locus YGR252W, strain gcn5, stronger effect = lower value): 1.02 | normalized growth (locus YHR013C, strain ard1, stronger effect = lower value): 1.06 | normalized growth (locus YHR027C, strain rpn1, stronger effect = lower value): 1.02 | normalized growth (locus YHR030C, strain SLT2, stronger effect = lower value): 0.989 and 1.03 | normalized growth (locus YHR079C, strain IRE1 (second series), stronger effect = lower value): 0.999 | normalized growth (locus YHR079C, strain IRE1, stronger effect = lower value): 1.02 | normalized growth (locus YHR094C, strain hxt1, stronger effect = lower value): 1 | normalized growth (locus YHR129C, strain ARP1, stronger effect = lower value): 1 | normalized growth (locus YHR142W, strain chs7, stronger effect = lower value): 1.03 | normalized growth (locus YHR200W, strain rpn10, stronger effect = lower value): 1.01 | normalized growth (locus YIL066C, strain RNR3, stronger effect = lower value): 1.03 | normalized growth (locus YIL073C, strain SPO22, stronger effect = lower value): 1 | normalized growth (locus YIL125W, strain kgd1, stronger effect = lower value): 0.99 | normalized growth (locus YIR030C, strain dcg1, stronger effect = lower value): 1.04 | normalized growth (locus YJL092W, strain hpr5, stronger effect = lower value): 1.03 | normalized growth (locus YJL095W, strain BCK1 (second series), stronger effect = lower value): 1.02 | normalized growth (locus YJL095W, strain BCK1, stronger effect = lower value): 1.04 and 0.98 | normalized growth (locus YJL115W, strain asf1, stronger effect = lower value): 1.03 | normalized growth (locus YJL129C, strain trk1, stronger effect = lower value): 1.02 | normalized growth (locus YJL134W, strain LCB3, stronger effect = lower value): 0.995 | normalized growth (locus YJL154C, strain vps35, stronger effect = lower value): 1.02 | normalized growth (locus YJL164C, strain tpk1, stronger effect = lower value): 1.05 | normalized growth (locus YJL166W, strain qcr8, stronger effect = lower value): 1.02 | normalized growth (locus YJL168C, strain set2, stronger effect = lower value): 0.998 | normalized growth (locus YJL187C, strain SWE1 (second series), stronger effect = lower value): 1.02 | normalized growth (locus YJL187C, strain SWE1, stronger effect = lower value): 1.04 | normalized growth (locus YJR043C, strain POL32, stronger effect = lower value): 1.03 | normalized growth (locus YJR066W, strain TOR1, stronger effect = lower value): 0.977 | normalized growth (locus YKL085W, strain MDH1 (second series), stronger effect = lower value): 1.16 [resistant] (active) | normalized growth (locus YKL085W, strain MDH1, stronger effect = lower value): 1.16 [resistant] (active) | normalized growth (locus YKL160W, strain elf1, stronger effect = lower value): 1.02 | normalized growth (locus YKL190W, strain CNB1, stronger effect = lower value): 1.02 | normalized growth (locus YKR001C, strain vps1, stronger effect = lower value): 0.996 | normalized growth (locus YKR026C, strain gcn3, stronger effect = lower value): 1.03 | normalized growth (locus YKR091W, strain srl3, stronger effect = lower value): 1.03 | normalized growth (locus YLL001W, strain dnm1, stronger effect = lower value): 1.02 | normalized growth (locus YLL026W, stronger effect = lower value): 1.02 | normalized growth (locus YLL041C, strain sdh2, stronger effect = lower value): 1.12 [resistant] (active) | normalized growth (locus YLR027C, strain aat2, stronger effect = lower value): 1.02 | normalized growth (locus YLR039C, strain RIC1, stronger effect = lower value): 1.04 | normalized growth (locus YLR058C, strain SHM2, stronger effect = lower value): 1.01 | normalized growth (locus YLR102C, strain apc9, stronger effect = lower value): 0.991 | normalized growth (locus YLR113W, strain HOG1, stronger effect = lower value): 0.929 | normalized growth (locus YLR221C, strain rsa3, stronger effect = lower value): 1.02 | normalized growth (locus YLR258W, strain gsy2, stronger effect = lower value): 1.02 | normalized growth (locus YLR262C, strain YPT6 (second series), stronger effect = lower value): 1.03 | normalized growth (locus YLR262C, strain YPT6, stronger effect = lower value): 1.09 | normalized growth (locus YLR268W, strain sec22, stronger effect = lower value): 1.01 | normalized growth (locus YLR320W, strain mms22, stronger effect = lower value): 1.03 | normalized growth (locus YLR330W, strain CHS5, stronger effect = lower value): 0.994 | normalized growth (locus YLR342W, strain FKS1 (second series), stronger effect = lower value): 1.05 | normalized growth (locus YLR342W, strain FKS1, stronger effect = lower value): 1.03 | normalized growth (locus YLR357W, strain rsc2, stronger effect = lower value): 1.01 | normalized growth (locus YLR370C, strain arc18, stronger effect = lower value): 1.02 | normalized growth (locus YLR371W, strain rom2, stronger effect = lower value): 0.958 | normalized growth (locus YLR384C, strain iki3, stronger effect = lower value): 1.01 | normalized growth (locus YLR418C, strain cdc73, stronger effect = lower value): 1.02 | normalized growth (locus YML016C, strain PPZ1, stronger effect = lower value): 1.01 | normalized growth (locus YML032C, strain rad52, stronger effect = lower value): 0.998 | normalized growth (locus YML120C, strain ndi1, stronger effect = lower value): 1.02 | normalized growth (locus YML124C, strain tub3, stronger effect = lower value): 0.996 | normalized growth (locus YMR058W, strain fet3, stronger effect = lower value): 1.03 | normalized growth (locus YMR078C, strain ctf18, stronger effect = lower value): 0.991 | normalized growth (locus YMR125W, strain sto1, stronger effect = lower value): 1.03 | normalized growth (locus YMR129W, stronger effect = lower value): 1.02 | normalized growth (locus YMR205C, strain PFK2, stronger effect = lower value): 1.03 | normalized growth (locus YMR223W, strain ubp8, stronger effect = lower value): 1 | normalized growth (locus YMR231W, strain pep5, stronger effect = lower value): 1.01 | normalized growth (locus YMR307W, strain GAS1, stronger effect = lower value): 0.931 | normalized growth (locus YNL067W, strain RPL9B, stronger effect = lower value): 1.04 | normalized growth (locus YNL071W, strain lat1, stronger effect = lower value): 1.02 | normalized growth (locus YNL128W, strain TEP1, stronger effect = lower value): 0.996 | normalized growth (locus YNL183C, strain NPR1, stronger effect = lower value): 0.878 | normalized growth (locus YNL209W, strain ssb2, stronger effect = lower value): 1.01 | normalized growth (locus YNL233W, strain BNI4, stronger effect = lower value): 1.03 | normalized growth (locus YNL248C, strain rpa49, stronger effect = lower value): 1.02 | normalized growth (locus YNL250W, strain rad50, stronger effect = lower value): 0.991 | normalized growth (locus YNL271C, strain bni1, stronger effect = lower value): 0.983 | normalized growth (locus YNL298W, strain CLA4, stronger effect = lower value): 0.992 | normalized growth (locus YNL307C, strain MCK1, stronger effect = lower value): 1.01 | normalized growth (locus YNL322C, strain KRE1 (second series), stronger effect = lower value): 1.02 | normalized growth (locus YNR049C, strain mso1, stronger effect = lower value): 1.02 | normalized growth (locus YNR052C, strain pop2, stronger effect = lower value): 0.997 | normalized growth (locus YOL012C, strain htz1): 0.926 | normalized growth (locus YOL147C, strain pex11, stronger effect = lower value): 1 | normalized growth (locus YOR001W, strain rrp6, stronger effect = lower value): 1.01 | normalized growth (locus YOR061W, strain CKA2, stronger effect = lower value): 0.998 | normalized growth (locus YOR069W, strain VPS5, stronger effect = lower value): 1.01 | normalized growth (locus YOR070C, strain gyp1, stronger effect = lower value): 1 | normalized growth (locus YOR080W, strain dia2, stronger effect = lower value): 1.03 | normalized growth (locus YOR083W, strain WHI5, stronger effect = lower value): 1.02 | normalized growth (locus YOR106W, strain vam3, stronger effect = lower value): 1.04 | normalized growth (locus YOR136W, strain idh2, stronger effect = lower value): 0.999 | normalized growth (locus YOR144C, strain elg1, stronger effect = lower value): 1 | normalized growth (locus YOR184W, strain ser1, stronger effect = lower value): 1.01 | normalized growth (locus YOR231W, strain MKK1, stronger effect = lower value): 1.02 | normalized growth (locus YOR265W, strain rbl2, stronger effect = lower value): 1.01 | normalized growth (locus YOR270C, strain vph1, stronger effect = lower value): 1.05 | normalized growth (locus YOR290C, strain snf2, stronger effect = lower value): 1.03 | normalized growth (locus YOR316C, strain cot1, stronger effect = lower value): 0.989 | normalized growth (locus YPL051W, strain arl3, stronger effect = lower value): 1.01 | normalized growth (locus YPL078C, strain atp4, stronger effect = lower value): 1.02 | normalized growth (locus YPL106C, strain sse1, stronger effect = lower value): 1.04 | normalized growth (locus YPL240C, strain hsp82, stronger effect = lower value): 1.02 | normalized growth (locus YPL241C, strain CIN2, stronger effect = lower value): 0.999 | normalized growth (locus YPL256C, strain CLN2, stronger effect = lower value): 1.01 | normalized growth (locus YPR119W, strain clb2, stronger effect = lower value): 0.999 | normalized growth (locus YPR141C, strain kar3, stronger effect = lower value): 0.986 | normalized growth (locus YPR163C, strain tif3, stronger effect = lower value): 1 | normalized growth (locus YPR167C, strain met16, stronger effect = lower value): 0.996 | normalized growth (strain wtn01, stronger effect = lower value): 0.997
